# Only some compounds are listed: those with a hit (about 3.5% of all), similar ones and a draw of the others.
# TEAD-YAP block = TEAD-YAP interaction inhibition; inhibition, % at 9.12 µM; actives 1.4% (n = 640,000); HEK-TIYL cells, TEAD-Gal4/YAP UAS-luciferase luminescence; in the data active means inhibition above about 32%;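 further: 0% = median of test compound wells and 100% = reference inhibitor wells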
# MITF primary = inhibitors of human MITF | O75030 | inhibition, % at 2.6 µM | AlphaScreen MITF homodimerization, bead proximity signal | actives 0.91% (n = 650,000); in the data active means inhibition above about 50%;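 further: 0% = vehicle wells with protein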
# GPR151 activ = activates the human receptor GPR151 | activation, % at 11.2 µM | Q8TDV0 | PathHunter beta-arrestin GPR151 cells, luminescence | actives 1% (n = 650,000); in the data active means activation above about 4.9%;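 further: 0% = median of compound wells and 100% = cells with positive control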
# FBW7 act = human FBW7 E3 ligase activation, primary screen. actives 0.13% (n = 650,000). AID 1259310. Q969H0. normalized activity (activation), % at 26.1 µM. AlphaScreen FBW7–phospho-cyclin E peptide binding, activator screen; in the data active means normalized activity above about 1.9%;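 further: purified mutant Fbw7 with reduced substrate affinity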
# Target sequence (Q969H0 whole entry, looked up): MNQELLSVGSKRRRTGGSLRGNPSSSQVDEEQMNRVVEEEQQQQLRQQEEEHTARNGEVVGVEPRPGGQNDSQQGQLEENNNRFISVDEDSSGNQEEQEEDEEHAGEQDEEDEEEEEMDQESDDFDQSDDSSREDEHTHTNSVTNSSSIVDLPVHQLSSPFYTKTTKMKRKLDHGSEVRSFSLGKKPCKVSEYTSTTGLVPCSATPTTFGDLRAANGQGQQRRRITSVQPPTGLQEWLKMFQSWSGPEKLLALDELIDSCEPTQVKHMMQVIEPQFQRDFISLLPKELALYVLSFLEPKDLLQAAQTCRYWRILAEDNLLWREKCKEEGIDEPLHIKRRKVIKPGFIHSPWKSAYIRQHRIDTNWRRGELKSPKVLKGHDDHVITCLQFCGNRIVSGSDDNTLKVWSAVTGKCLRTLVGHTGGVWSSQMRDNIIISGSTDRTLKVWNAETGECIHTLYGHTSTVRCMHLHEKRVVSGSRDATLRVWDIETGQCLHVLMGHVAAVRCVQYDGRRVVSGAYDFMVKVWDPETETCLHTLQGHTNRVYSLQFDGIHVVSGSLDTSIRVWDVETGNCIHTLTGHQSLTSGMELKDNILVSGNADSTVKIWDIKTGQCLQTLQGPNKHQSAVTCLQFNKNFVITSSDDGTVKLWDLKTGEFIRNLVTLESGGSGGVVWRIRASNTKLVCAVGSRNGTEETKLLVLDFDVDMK
# MITF confirm = confirmation of human MITF inhibitors; shares compounds with MITF primary; AlphaScreen MITF homodimerization, biotin/His-MITF beads; inhibition, % at 2.6 µM; actives 16% (n = 4,700); AID 1259372;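 active means inhibition above a cutoff derived from the DMSO control wells, cut at about 28% in these data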;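 further: 0% = MITF dimer wells with DMSO only; inhibitors lower the bead chemiluminescence by keeping MITF from dimerizing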
# AS interf DR = counter-screen: compounds optically interfering with AlphaScreen; shares compounds with MITF primary; AlphaScreen optical interference counterscreen, cell-free; IC50, µM; actives 6% (n = 480); call rule not given here
# AS interf ctr = optically interferes with AlphaScreen signal | LysRS AlphaScreen counterscreen, signal interference, triplicate | actives 7.6% (n = 4,700) | inhibition, % at 2.6 µM | shares compounds with MITF primary;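 active means inhibition above a cutoff derived from the DMSO control wells, cut at about 30% in these data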
# Active calls of the source: *; . = not tested or not shown.
SMILES,TEAD-YAP block,MITF primary,GPR151 activ,FBW7 act,MITF confirm,AS interf ctr,others
COc1ccccc1-n1c(O)c(C=Nc2ccccc2Cl)c(=O)[nH]c1=S,3,-3,1,0,.,.,
CCOc1ccc(-c2[nH]nc3c2C2(C(=O)N(CC(=O)OC)c4ccccc42)C(C#N)=C(N)O3)cc1OC (stereo not given),11,7,-1,1,.,.,
COc1ccc(CN2CCN(Cc3c[nH]c4ccccc34)CC2)c(OC)c1OC,3,62*,0,0,6,7,
CN(C)CC(C)(C)CNCC(O)COCc1ccccc1F (stereo not given),-4,78*,0,0,0,-5,
C[C@@H](OCc1ccccc1)[C@@H]1NC(=O)[C@H]2CN(Cc3ccccc3)CCN2C1=O,6,-3,2,0,.,.,
COc1cccc(C=O)c1OCc1ccc(Br)cc1,-8,-9,-2,0,.,.,
CCN(CC)c1ncnc2sc(C(=O)N3CCC4(CC3)OCCO4)c(C)c12,5,-4,0,0,.,.,
Cc1ccc([N+](=O)[O-])cc1NC(=O)c1ccccc1Cl,3,5,1,0,.,.,
NC(=O)CSc1nnc2c3ccccc3n(CCc3ccccc3)c2n1,-4,53*,0,0,7,-6,
O=C(Nc1cccc(O)c1)c1cc(-c2ccco2)nc2ccccc12,4,36,0,0,.,.,
O=C(Nc1ccc(CN2CCCCC2)cc1)c1ncoc1-c1ccccc1F,7,-1,1,0,.,.,
CCCCNC(=O)c1c[nH]c2ccc(S(=O)(=O)N3CC(C)CC(C)C3)cc2c1=O (stereo not given),4,9,0,0,.,.,
COc1ccc(CCNC(=O)CSc2nc3ccccc3c(=O)n2NC(=O)Cc2ccccc2)cc1OC,-2,-8,1,0,.,.,
O=C(COc1ccccc1N1C(=O)c2ccccc2C1=O)c1ccc(F)cc1,-5,60*,2,0,2,6,
O=C(O)COc1coc(CN2CCN(c3cccc(Cl)c3)CC2)cc1=O,5,-14,-2,0,.,.,
CCOC(=O)c1cnc(SCC(=O)N2CCCCC2CC)nc1N (stereo not given),-1,12,0,0,.,.,
CCN(CC)C(=O)c1sc(NC(=O)/C=C/c2ccccc2)c(C(=O)OC)c1C,6,10,0,0,.,.,
Cc1cc(Cl)c(S(N)(=O)=O)cc1OCC(=O)NC1CCCCC1,-3,1,1,0,.,.,
Cn1cccc1CN1CCN(C(=O)c2ccc(F)cc2)CC1,4,53*,0,0,11,18,
COCCNC(=S)NCCNc1nc2c(C)cccc2cc1C#N,1,-2,1,0,.,.,
C[C@@H]1NC(=O)[C@H]2CN(C(=O)NC3CCCCC3)CCN2C1=O,11,77*,-1,0,74*,-10,AS interf DR=>6.5
CCOC(=O)N1CCN(C(=O)C2CCN(Cc3ccccc3OC)CC2)CC1,-4,54*,-1,0,2,17,
COc1cccc(C(=O)N2CCN(Cc3ccccn3)CC2)c1,-8,92*,-1,0,-11,1,
O=C(NCCNCc1cccs1)c1ccc(F)cc1,7,55*,-1,0,-5,17,
Cc1cc(OCC(=O)Nc2sc(C)c(C)c2C#N)ccc1Cl,3,5,1,0,.,.,
SMILES,TEAD-YAP block,MITF primary,GPR151 activ,FBW7 act,MITF confirm,AS interf ctr,others
CCOc1ccccc1NC(=S)NNC(=O)c1ccccn1,16,114*,0,-2,117*,100*,
COc1cc(OC)c(OC)cc1CN1CCC(N2CC(C)OC(C)C2)CC1 (stereo not given),9,89*,0,0,-8,-6,
CC1CCN(Cc2nc3c(c(=O)n(C)c(=O)n3C)n2Cc2ccc(F)cc2)CC1,2,51*,1,0,6,13,
CN(Cc1ccccc1)c1cc(-c2ccncc2)nc(-c2cccnc2)n1,-7,6,1,0,.,.,
Cc1ccc(C(=O)Nc2ccc(Cc3ccncc3)cc2)cc1,10,-7,-1,0,.,.,
c1ccc(-c2cnc3c(Nc4ccc5[nH]ccc5c4)nccn23)cc1,0,-5,-2,0,.,.,
C#CCN1C(=O)S/C(=C\c2ccccc2OCC(=O)O)C1=O,1,3,-2,0,.,.,
Cc1cc(C)n(CCCNCC(O)COCc2cccs2)n1 (stereo not given),11,79*,1,0,12,14,
CN(Cc1ccccc1)c1cc(-c2ccccn2)nc(-c2ccccn2)n1,40*,79*,3,-1,37*,81*,
O=C(Cc1cn(-c2ccc(N3CCOCC3)nn2)c2ccccc12)NCCN1CCOCC1,-26,-5,-2,0,.,.,
COc1ccc2c3c(cccc13)C(=O)N(O)C2=O,12,-17,1,1,.,.,
CCN(CC)CCN1CCN(c2ccnc3c(-c4ccco4)cnn23)CC1,-15,55*,2,-2,8,13,
CC(C)OCCCN1C(=O)C2C(C(=O)Nc3ccc(Br)cc3)C3C=CC2(O3)C1C(=O)NC1CCCCC1 (stereo not given),-1,4,0,0,.,.,
O=C(c1cccnc1)N1CCN(Cc2ccccc2C(F)(F)F)CC1,-1,53*,3,0,-1,-3,
O=C(Nc1ccc([N+](=O)[O-])cn1)c1sc2ccccc2c1Cl,6,9,1,0,.,.,
N#CC(C#N)=Cc1cccn1-c1ccc(C(=O)O)cc1,-3,63*,0,0,61*,4,AS interf DR=>6.5
COc1cccc(C2(CC(=O)N3CCN(C)C(C)C3)CC(=O)N(CCN(C)C)C2=O)c1 (stereo not given),5,6,1,0,.,.,
Cc1ccc(N2C(=O)c3ccc([N+](=O)[O-])cc3C2=O)cc1Cl,14,6,0,0,.,.,
O=C1S/C(=C/c2ccccc2)C(=O)N1c1ccccc1,-17,6,0,0,.,.,
COc1cc(CN(C)CCN(C)C)cc([N+](=O)[O-])c1O,-1,56*,1,0,10,12,
CCN(CC)c1ccc(Nc2ncnc3ccc(Br)cc23)cc1,7,4,0,0,.,.,
Clc1ccc(OCc2nc(-c3cccnc3)no2)c(Br)c1,-30,15,-2,0,.,.,
CN1CCN(CCOCCOc2cccc(Br)c2)CC1,10,72*,-1,0,5,5,
O=C(COC(=O)C1CCC(=O)N1)Nc1ccccc1Br (stereo not given),-1,53*,1,0,-3,0,
C=CCc1cccc(Cl)c1OCCCN1CCNCC1,-5,53*,0,0,6,7,
SMILES,TEAD-YAP block,MITF primary,GPR151 activ,FBW7 act,MITF confirm,AS interf ctr,others
CC[C@@H]1NC(=O)[C@H]2CN(C(=O)NC3CCCCC3)CCN2C1=O,4,83*,-1,0,71*,-10,AS interf DR=>6.5
COc1cc(N)c2nccc(C)c2c1OC,-4,97*,-1,0,119*,59*,
CCc1ccc(NC(=O)CN(c2ccccc2[N+](=O)[O-])S(=O)(=O)c2ccccc2)cc1,9,13,-2,1,.,.,
O=C(Cn1cc2c(n1)CCCC2)N1CCN(c2ccccc2)CC1,3,61*,3,1,8,13,
Cc1c(C(=O)NC(C)C)sc2ncn(CC(=O)N3CCCCC3C)c(=O)c12 (stereo not given),0,7,0,0,.,.,
COc1ccccc1-n1c(=S)sc2c(=O)n(-c3ccccc3)c(SCC(=O)c3ccc(Cl)cc3)nc21,-9,68*,0,0,0,0,
CCCC(=O)NC(c1ccco1)c1c(O)ccc2ccccc12 (stereo not given),1,11,-1,0,.,.,

# Compound activity: PubChem, The Scripps Research Institute Molecular Screening Center
